HP1b chromo inh = blocks HP1-beta chromodomain binding to methylated histone tails; P83916; AlphaScreen HP1-beta / biotin-H3K9me3 peptide binding; Potency, µM (series often up to 114 µM), inactives show at the highest dose activity change, negative = inhibition, actives largely listed as inhibitors; hit rate 0.56% among 390,000; AID 540317; note: nearly all actives have a fitted effect of over 70% in size
Target sequence (P83916 whole entry, looked up): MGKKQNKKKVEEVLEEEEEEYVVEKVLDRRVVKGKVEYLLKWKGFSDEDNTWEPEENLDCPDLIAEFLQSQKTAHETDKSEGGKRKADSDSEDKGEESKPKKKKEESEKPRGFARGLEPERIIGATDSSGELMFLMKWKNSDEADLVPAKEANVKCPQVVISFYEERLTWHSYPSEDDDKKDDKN
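AlphaScreen: HP1-beta (50 nM) preformed 30 min with biotin-H3(1-18)K9me3 peptide (50 nM) in PBS pH 7.4, 0.01% Tween-20. Compound added for 30 min at RT, then streptavidin donor/nickel chelate acceptor beads (10 ug/mL) for 30 min.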
JMJD2A Tudor inh = blocks the human JMJD2A Tudor domain; hit rate 4.4% among 390,000; AlphaScreen JMJD2A-Tudor / H3K4me3 peptide binding; Potency, µM (titrated, usually from 114 µM), without a hit: at the highest dose activity change, negative = inhibition, hits mostly inhibitors; AID 504339; note: % is set by controls: 0 for no effect and ±100 for the full control effect; nearly all actives have a fitted effect of over 50% in size
L3MBTL1 inh = L3MBTL1 (human) inhibition; Q9Y468; AlphaScreen L3MBTL1–H3K9me1 peptide binding; Potency, µM (doses to about 57.1 µM), without a hit: at the top dose activity, negative = inhibition, usual class: inhibitors; hit rate 0.66% among 230,000; AID 485360; note: % is set by controls: 0 for no effect and ±100 for the full control effect; nearly all actives have a fitted effect of over 60% in size
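L3MBTL1 50 nM + b-AHA-H3(1-15)K9me1 75 nM, 30 min RT; compound added, 30 min RT; streptavidin donor/Ni-chelate acceptor beads 10 ug/mL each final, 30 min RT dark; AlphaScreen read.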
G9a inh = G9a (human) methyltransferase inhibition. G9a H3K9 monomethylation, AlphaScreen, 2 h. Q96KQ7. Potency, µM (top dose mostly 102 µM), for the others: top-dose activity, negative = inhibition, most hits filed as inhibitors. hit rate 8.8% among 350,000; note: % is set by controls: 0 for no effect and ±100 for the full control effect; nearly all actives have a fitted effect of over 75% in size
Target sequence (Q96KQ7 913-1193 limits assumed): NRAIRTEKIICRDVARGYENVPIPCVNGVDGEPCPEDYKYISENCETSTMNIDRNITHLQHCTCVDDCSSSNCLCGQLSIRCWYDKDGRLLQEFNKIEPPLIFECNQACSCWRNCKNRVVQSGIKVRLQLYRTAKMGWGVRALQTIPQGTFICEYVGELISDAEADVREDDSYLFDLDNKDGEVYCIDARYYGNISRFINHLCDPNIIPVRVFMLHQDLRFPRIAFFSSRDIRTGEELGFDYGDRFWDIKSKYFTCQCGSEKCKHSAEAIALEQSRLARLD
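Enzyme 20 nM + cpd, 15 min RT; add b-H3K9 pep 500 nM / SAM 20 uM; 2 h RT; anti-H3K9me1 Ab 0.5 ug/mL + SA donor / anti-rabbit acceptor beads 20 ug/mL each, 10 min; AlphaScreen read.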
BAZ2B inh = inhibitors of human BAZ2B bromodomain | hit rate 4.4% among 360,000 | Q9UIF8 | AlphaScreen BAZ2B-H3K14Ac peptide displacement | Potency, µM (top dose mostly 114 µM), for the others: at the top dose activity change, negative = inhibition, actives largely listed as inhibitors; note: % is set by controls: 0 for no effect and ±100 for the full control effect; nearly all actives have a fitted effect of over 60% in size
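Protein-peptide AlphaScreen: BAZ2B 50 nM, b-H3K14Ac 50 nM, 1x PBS pH 7.4 + 0.01% Tween-20. Preincubation 30 min RT; cpd 30 min RT (top 110 uM); beads 20 min RT, light-protected.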
Sfp PPTase inh = Sfp phosphopantetheinyl transferase inhibition | Potency, µM, for the others: largest response in the series, negative = inhibition, usual class: inhibitors | Biochemical Sfp PPTase activity, qHTS | Q9F4F7 | hit rate 3.5% among 310,000 | AID 1490;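 note: the enzyme is Sfp with the accession as filed and its product quenches rhodamine fluorescence; 0% = enzyme reaction without inhibitor and -100% = no enzyme wells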
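Reaction rates are the 30-min fluorescence difference (ex 525, em 598 nm) in wells containing 15 nM Sfp, 5 uM rhodamine-CoA and 12.5 uM BHQ-2-YbbR at pH 7.6 with 10 mM MgCl2.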
The depositor's hits bear a star; ? = inconclusive; . = no result given; ! = not confirmed by another sample; [ ] = dose if it differs, or a comment. In the library only some 12% were active in any assay of this set; here they are far more common. Calls come from the whole dose curve; as a rule, active = well fitted curve in the direction sought with a large enough effect; inconclusive = small, poorly fitted or top-dose-only effect, or another doubt; inactive = no such curve, though single readings can be large; an effect the other way counts as inactive or inconclusive. Potency is the fitted concentration of half-maximal effect.

SMILES | HP1b chromo inh | JMJD2A Tudor inh | L3MBTL1 inh | G9a inh | BAZ2B inh | Sfp PPTase inh
COc1cccc(C(=O)Nc2cc3c(cc2N2CCOCC2)n(C)c(=O)n3C)c1 | 80% | -7% | . | 20µM* | ? | -3%
O=C(Oc1ccc(/C=N/Nc2ccccc2)cc1)c1ccccc1 | 16% | 2%[57.1 µM] | -7% | -5%[0.0925 µM] | -11% | -14%
CCOc1ccc(C(=S)N2CCCC2)cc1OCC | -10% | -6% | 1% | 10µM* | 6% | 56µM*
O=S(=O)(O)c1cc(O)c2ccc(Nc3ccccc3)cc2c1 | ? | 2.8µM* | . | . | . | .
Cc1ccc(NC(=O)CCC(=O)c2ccc(Cl)s2)nc1 | 17% | -30% | -7% | 23%[12.7 µM] | 56µM* | .
Cc1cccc(CCNC(=O)C2CCN(S(=O)(=O)N3CCOCC3)CC2)c1 | -1% | -26% | . | 15% | 1% | 13%
Cc1ccc2c(CSc3nnc(C4CC4)n3N)cc(=O)oc2c1 | 34% | -15% | 0% | 50µM* | 21% | 12%
COc1ccc(/C=C/C(=O)N2CCN(c3ccccn3)CC2)cc1 | 22% | -7% | . | 0%[0.501 µM] | -10% | 4%
O=C(O)c1ccc(N/N=C/c2ccc3nccnc3c2)cc1 | 14% | -16% | -8% | 50µM* | -22% | -2%
O=C(N/N=C/c1ccccn1)c1ccc([N+](=O)[O-])cc1Cl | 29% | -19% | 0%[2.29 µM] | -6%[0.501 µM] | -7% | 50µM*
O=C(NCCc1ccccc1)c1cccc(Br)c1 | 58% | 7% | 9% | . | -1% | -9%
NC(CS(=O)O)C(=O)O (configuration not stated) | 23% | 35µM* | . | . | . | .
Cc1ccccc1NC(=O)COc1coc(CN2CCCc3ccccc32)cc1=O | 6% | ? | -7% | 50µM* | 50µM* | .
Cc1ccc(/C=N/NC(=O)c2cc(C3CC3)nc3ccccc23)o1 | 7% | -19% | 0% | 2%[59 µM] | ? | 50µM*
COc1ccc(/C=N/n2c(COc3ccccc3)n[nH]c2=S)cc1OC | ? | 14µM* | . | 1.3µM* | -27% | ?
O=[N+]([O-])c1ccc(S(=O)(=O)Nc2cccc(-c3ccc(N4CCOCC4)nn3)c2)cc1 | 9% | -15% | 0% | 25µM* | -26% | .
CC1CSc2ccccc2NC1=S (configuration not stated) | -24% | -28% | -5% | ? | -5% | -11%
C=CCC1NS(=O)(=O)OCC1NC(=O)OCC(Cl)(Cl)Cl (configuration not stated) | 36% | -21% | 3% | 19% | 0% | 19%
CN(C)c1ccc(CNC(=O)c2ccc(CNc3c(N4CCCCC4)c(=O)c3=O)cc2)cc1 | 7% | ? | . | 45µM* | -9% | 5%
COc1ccc(C2C=C(c3ccccc3)Nc3nnnn32)cc1 (configuration not stated) | 31% | -16% | 1% | 50µM* | -1% | -11%
O=C(c1cccc(S(=O)(=O)N2CCc3ccccc3C2)c1)N1CCN(c2ccc(O)cc2)CC1 | ? | ? | -9% | 2.5µM* | ? | -33%
Cc1ccc(CN(C)C(=O)c2cc(Br)c(Br)s2)o1 | 34% | -11% | . | 45µM* | 3% | 79µM*
O=C(O)c1ccc(NC(=S)NC(=O)c2ccc3ccccc3c2)cc1 | -2% | ? | . | . | 8% | -2%
CCc1ccc2oc(C(=O)Nc3c(C)n(C)n(-c4ccccc4)c3=O)cc(=O)c2c1 | 30% | -11% | . | ? | 0% | .
COc1cc(-c2nc3ccccn3c2/N=C/c2cccc(OC)c2O)ccc1O | 20% | ? | . | 9% | -15% | -11%
SMILES | HP1b chromo inh | JMJD2A Tudor inh | L3MBTL1 inh | G9a inh | BAZ2B inh | Sfp PPTase inh
O=C(O)/C=C/C(=O)Nc1ccc(NC(=O)c2ccccc2)c(Cl)c1 | 17% | -13% | . | 50µM* | 19% | 56µM*
COc1cc(N=Nc2cccc(S(N)(=O)=O)c2)c2ccccc2c1N | 28µM* | 13µM* | -26% | 13µM* | 13µM* | ?
COc1ccc(CC(=O)NCc2nc3cccnc3n2Cc2ccc(C)cc2)cc1OC | 12%[57 µM] | -14% | . | 3%[59 µM] | -4% | .
c1ccc(CNCc2nnc(-c3cc4ccccc4[nH]3)o2)cc1 | . | -12% | . | . | . | .
Cc1nnc(SCC2=C(C(=O)O)N3C(=O)C(NC(=O)Cn4ncc(Cl)c4C)C3SC2)s1 (configuration not stated) | 14% | ? | . | 28µM* | ? | 28µM*
CN1/C(=C\C(=O)c2cccs2)Sc2ccccc21 | 163% | 27% | 52% | 12% | 9% | 50µM*
COc1ccc(-c2cc(C(=O)N3CCCCCC3)c3ccccc3n2)c(OC)c1 | 18% | -28% | . | 40µM* | -34% | 40µM*
CCSc1ncc(Cl)c(C(=O)N2CCN(c3ccccc3OC)CC2)n1 | 3% | -19% | . | -6%[59 µM] | -7% | .
O=[N+]([O-])c1ccc2nc(SCc3cn4ccccc4n3)[nH]c2c1 | 18% | -19% | 0% | 10µM* | 2% | 11%
CNC(=O)C1CCC(Cn2c(=O)c3sccc3n(CC(=O)N3CCCC3)c2=O)CC1 (configuration not stated) | 34% | -10% | . | 27%[59 µM] | -3% | .
COc1ccccc1OCc1n[nH]c(=S)n1Cc1ccccc1 | 13% | 32µM* | . | 13µM* | -10% | 8%
Cc1noc(NS(=O)(=O)c2ccc(NC(=O)Cc3ccc([N+](=O)[O-])cc3)cc2)c1C | 39% | -34% | . | . | ? | 8%
CCN1Cc2cccc(C(=O)Nc3ccc(F)cc3)c2C1=O | 37% | -12% | . | 20%[59 µM] | 11% | .
COC(=O)C1=CC(C(=O)c2cccs2)=NN(c2ccc(OC)cc2)C1C(=O)OC (configuration not stated) | ? | 25µM* | ? | 13µM* | 8.9µM* | -3%
CCOC(=O)/C(C#N)=C/c1c(Oc2cccc(C)c2)nc2c(C)cccn2c1=O | 30% | -7% | 1% | 26%[59 µM] | -1% | 89µM*
c1cncc(-c2nc(NCc3cccs3)c3ccccc3n2)c1 | 30% | -20% | 4% | 1%[0.501 µM] | -7% | 79µM*!
COCCNC(=S)Nc1ccc2[nH]c(=O)[nH]c2c1 | -2% | -10% | 0% | 18µM* | -22% | -11%
O=C(c1c[nH]c2ccccc12)C(O)C(c1ccccc1)N1CCOCC1 (configuration not stated) | 12% | -4% | -9% | 25%[59 µM] | 5% | 27%

Screening data (PubChem)
